# ATXN viability – viability counter-screen for ATXN expression inhibitors; S2 cells (HEK-293 line with an ATXN2-luciferase reporter) viability, CellTiter-Fluor protease fluorescence, 24 h; Potency, µM (series often up to 56.7 µM), actives largely listed as cytotoxic; 400,000 compounds, 0.49% hits; AID 651635; further: potency means the concentration at half of the fitted maximal effect; nearly all actives have a fitted effect of over 40% in size
# IL1B secr inh – inflammasome signaling inhibition, IL-1 beta readout; THP-1 LPS/ATP IL-1B secretion, AlphaLISA, 16 h; hits give low values; activity change, % at 57.5 µM; 360,000 compounds, 4.7% hits; AID 743279; in the data active means activity change below about -50%; inconclusive means mostly about -30% to -49%; further: on the % scale 0 is the no-effect control and ±100 the full control effect
#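 Secreted IL-1B measured by AlphaLISA bead assay after 16 h compound exposure of THP-1 cells; compounds (final up to 57.5 uM) added 1 h before LPS (250 ng/mL) and ATP (1.25 mM) stimulation; lower signal means less secretion.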
# ATXN2 expr inh – reduces ATXN2 reporter expression in HEK-293 cells. Potency, µM (series often up to 57 µM), without a hit: at the top dose activity change, negative = inhibition, usual class: inhibitors. 360,000 compounds, 0.72% hits. HEK-293 ATXN2-luciferase reporter, luminescence, 24 h. AID 1745845; further: potency means the concentration at half of the fitted maximal effect; on the % scale 0 is the no-effect control and ±100 the full control effect; nearly all actives have a fitted effect of over 55% in size
#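 ATXN2-luciferase reporter cells (luciferase flanked by upstream and downstream ATXN2 gene portions) were treated 24 h at 37 °C with compounds at up to 57 uM. SteadyGlo luminescence gave expression; GF-AFC fluorescence gave viability.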
# TGFb SMAD3 inh – TGF-b pathway inhibition; HepG2 CAGA-GFP TGF-b/SMAD3 reporter, GFP fluorescence, 18 h; TGF-beta stimulated, 500 pg/mL final; Potency, µM (highest dose often 46.1 µM), inactives show top-dose activity, negative = inhibition, most hits filed as inhibitors; 410,000 compounds, 1.2% hits; further: potency means the concentration at half of the fitted maximal effect; on the % scale 0 is the no-effect control and ±100 the full control effect; nearly all actives have a fitted effect of over 65% in size
#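 Cell-based qHTS in HEPG2 carrying a CAGA-GFP Smad reporter; compounds added before 500 pg/mL final TGF-beta, 18 h incubation at 37 degrees C, GFP fluorescence quantified per cell by imaging cytometry.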
# HepG2 tox – kills HepG2 cells in TGF-b inhibitor counter-screen. HepG2 CAGA-GFP viability, ATP luminescence, 18 h. Potency, µM (top dose mostly 46.1 µM), for the others: at the highest dose activity change, negative = cytotoxicity, usual class: cytotoxic. 410,000 compounds, 0.76% hits; further: potency means the concentration at half of the fitted maximal effect
#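 CellTiter-Glo luminescence gave cytotoxicity after 18 hours at 37 degrees C. The cells were HepG2 CAGA-GFP in 1% FBS DMEM, stimulated with 500 pg/mL TGF-beta after compound addition. %Activity was normalised to no-cell wells (complete cell-killing) and DMSO (no toxicity), and curves were fitted and classified.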
# The depositor's hits bear a star; i = inactive; ? = inconclusive; . = not tested or not shown. Hits are enriched below; roughly 5.7% of the tested compounds scored in any of these assays. Unless noted, the call rests on the fitted dose curve; in most records, active means well fitted curve in the direction sought with a large enough effect; inconclusive means small, poorly fitted or top-dose-only effect, or another doubt; inactive means no such curve, though single readings can be large; an effect the other way counts as inactive or inconclusive.
SMILES,ATXN viability,IL1B secr inh,ATXN2 expr inh,TGFb SMAD3 inh,HepG2 tox
COC(=O)C[C@@H]1C[C@H]2c3cc(NC(=O)C4CCC4)ccc3O[C@H]2[C@@H](CO)O1,i,10,5%,-2%,-12%
CN(CC(=O)N1CCOCC1)Cc1c(Cl)cccc1NC(=O)c1ccccc1,i,.,.,.,.
COc1ccccc1C(=O)N1CCN(c2nc3cc(C)cc(C)c3cc2C#N)CC1,i,-9,-20%,-2%,-4%
O=C1Nc2ccccc2/C1=N\N=C\c1ccc(O)c(O)c1,i,-71*,31%,0%,-34%
N#Cc1cc2c(nc1SCc1ccncc1)CCC2,i,?,27%,13µM*,-39%
COc1ccc(/C=N/Nc2nc(Nc3ccccc3)nc(N3CCCC3)n2)cc1[N+](=O)[O-],?,-88*,0%,6%,-24%
COC(=O)C1=C(C)NC(=O)/C1=C\c1cc(C)n(-c2ccccc2F)c1C,i,-114*,125%,5%,-21%
CN(C)c1ccc(/C=C/c2ccnc3ccc(Br)cc23)cc1,.,.,.,20%,-28%
COc1ccc(Nc2cc(C(=O)NCCCN(C)C3CCCCC3)c3ccccc3n2)c(OC)c1,32µM*,.,-37%,?,-75%
COc1ccc(C(C)NC(=O)c2ccc(Cl)cc2)cc1OC (stereo unspecified),i,0,-14%,-2%,3%
Cc1ccc(OCCNC(=O)CNC(=O)Cc2cccc3ccccc23)cc1,.,.,.,6%,-12%
COc1cc(=O)n2c(c1C(=O)NCc1ccco1)CCN(Cc1ccc3ccccc3c1)CC2,i,.,.,.,.
CCCc1c(-c2cccc(Cl)c2)ncn1Cc1ccccc1OC,?,?,-35%,.,.
COc1ccc(CN(C(=O)CSc2nnc(-c3ccc(F)cc3)o2)c2ccc(F)cc2)cc1,i,-18,6%,-20%,-13%
COc1ccc(NC(=O)c2nc(SC)ncc2Cl)cc1,i,2,-6%,4%,-18%
CCCCCCCCC(=O)N/N=C(\C)c1ccc(O)cc1O,?,49,18µM*,?,-23%
NC1=NC[C@H](CC2CCCCC2)N1CCc1cc(C(F)(F)F)cc(C(F)(F)F)c1,?,-27,?,?,20µM*
CCc1ccc(N=C2NC(=O)/C(=C/c3cc(Br)c(OCC(=O)O)c(OC)c3)S2)cc1,i,36,2%,1%,-11%
CCn1cc2nc(SCC(=O)Nc3cc(OC)ccc3OC)n(Cc3ccc(Cl)cc3)c(=O)c2n1,i,.,-14%,?,-1%
O=C(NCc1cccc(Cl)c1)c1cccc(C(F)(F)F)c1,i,-14,-9%,1%,-17%
CCOc1cccc(NC(=O)C2CC(=O)N(C)C(=Nc3ccc(F)cc3)S2)c1 (stereo unspecified),?,.,-3%,?,-28%
Cc1cccc(C)c1-n1ncc(C(=O)NCCCN2CCC(C)CC2)c1C1CCN(C(=O)OC(C)(C)C)CC1,i,.,11%,2%,5%
S=C(NCc1cccnc1)Nc1ccc(Cl)c(Cl)c1,i,-58*,-15%,?,-16%
CN1CCc2nc3sc(C(=O)Nc4ccccc4C(F)(F)F)c(N)c3cc2C1,.,.,.,?,-33%
Cc1ccc(-c2nnc(Oc3cccc(C)c3)c3ccccc23)cc1,i,-75*,14%,7%,1%
O=C(CSc1c2c(nc3ccc(Cl)cc13)CCCC2)NCCCN1CCOCC1,.,-93*,.,?,-38%
Cc1[nH]c2ccccc2c1CCNCc1ccc(C=CC(=O)NO)cc1,.,.,120%,.,.
Cc1ccc(NC(=O)CN(C)C(=O)c2ccc3[nH]c4c(c3c2)CC(C)CC4)cc1 (stereo unspecified),i,-51*,45%,?,-14%

# Screening data: PubChem BioAssay, National Center for Advancing Translational Sciences (NCATS)
